Screens as filed in PubChem.
HT1080-NT tox – kills 2HG-producing HT-1080-NT fibrosarcoma cells; HT-1080-NT fibrosarcoma viability, CellTiter-Glo ATP luminescence, 48 h; Potency, µM (doses to about 46.1 µM), actives largely listed as cytotoxic; 360,000 compounds, 1.6% hits;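 note: NT is the 2HG producing partner of a matched IDH1 knockdown line; nearly all actives have a fitted effect of over 55% in size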
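Toxicity toward the 2HG-producing NT line was scored as %Activity, normalised to DMSO and no-cell wells, from CellTiter-Glo luminescence after 48 hours' treatment.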
ATXN2 expr inh – inhibitors of ATXN2 expression | HEK-293 ATXN2-luciferase reporter, luminescence, 24 h | Potency, µM (titrated, usually from 57 µM), hits mostly inhibitors | 360,000 compounds, 0.72% hits; note: nearly all actives have a fitted effect of over 55% in size
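qHTS (up to 57 uM final) was run with 24 h compound exposure of reporter cells at 37 °C. Each well was multiplexed: SteadyGlo luminescence measured ATXN2-luciferase expression after a fluorogenic Gly-Phe-AFC viability readout (25 uM final).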
HT1080 IDH1KD tx – toxicity to HT-1080 IDH1 knockdown cells (counter line). HT-1080 IDH1 knockdown viability, ATP luminescence, 48 h. Potency, µM (series often up to 46.1 µM), usual class: cytotoxic. 360,000 compounds, 2% hits. AID 686971
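CellTiter-Glo luminescence after 48 h compound exposure at 37 degrees C of IDH1-knockdown HT-1080 cells in 5% FBS RPMI. %Activity scaled between DMSO wells and cell-free media wells, with curves fitted and assigned curve classes.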
KB-V1 cytotox – KB-V1 MDR subline cytotoxicity; Potency, µM (doses to about 46.1 µM), hits mostly cytotoxic; KB-V1 MDR cells viability, CellTiter-Glo, 72 h; 400,000 compounds, 3.4% hits; note: nearly all actives have a fitted effect of over 60% in size
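Readout: CellTiter-Glo luminescence, 10 min after addition. Cells: KB-V1 MDR subline, 72 h at 37 degrees C with compound. Analysis: corrected, normalized data fitted to concentration-effect curves.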
S2 tox – viability counter-screen for ATXN expression inhibitors. S2 cells (HEK-293 line with an ATXN2-luciferase reporter) viability, CellTiter-Fluor protease fluorescence, 24 h. Potency, µM (doses to about 56.7 µM), most hits filed as cytotoxic. 400,000 compounds, 0.49% hits. AID 651635; note: nearly all actives have a fitted effect of over 40% in size
KB-3-1 cytotox – KB-3-1 parental cell cytotoxicity; 400,000 compounds, 1.4% hits; Potency, µM (doses to about 46.1 µM), actives largely listed as cytotoxic; AID 1347075; KB-3-1 viability, CellTiter-Glo ATP luminescence, 72 h; note: nearly all actives have a fitted effect of over 60% in size
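Cells are dispensed, compounds pinned in, plates held at 37 °C for 72 h, then CellTiter-Glo is added and luminescence read after 10 minutes. Cell line: parental KB-3-1 in phenol-red-free DMEM, 10% FBS.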
Numbers stand for hits; - = inactive; ? = inconclusive; . = not tested or not shown; ! = not confirmed by another sample; [ ] = dose if it differs, or a comment. Sampled rows, rich in hits. Any-hit rate of the full collection: about 6.2%. Calls come from the whole dose curve; as a rule, active = well fitted curve in the direction sought with a large enough effect; inconclusive = small, poorly fitted or top-dose-only effect, or another doubt; inactive = no such curve, though single readings can be large; an effect the other way counts as inactive or inconclusive.

SMILES	HT1080-NT tox	ATXN2 expr inh	HT1080 IDH1KD tx	KB-V1 cytotox	S2 tox	KB-3-1 cytotox
CCOC(CCn1c(SCc2ccc([N+](=O)[O-])cc2)nc2ccccc2c1=O)OCC	-	-	-	3.7µM	-	-
O=C(c1ccccc1)c1ccccc1N1C(=O)C=CC1=O	16µM	?	?	-	.	-
Clc1ccc(/C=C/c2ccnc3ccccc23)c(Cl)c1	.	.	.	-	.	?
CCc1ccc(NC(=O)c2nnn(Cc3cccc(C(F)(F)F)c3)c2N)cc1	.	-	.	-	-	?
CCc1ccc(S(=O)(=O)/N=C2\C=C(Nc3ccc(O)cc3)C(=O)c3ccccc32)cc1	2.9µM	3.5µM	2.9µM	?	7.1µM	2.9µM
CCOC(=O)CN(C(=O)COc1nc(-c2ccccc2)cc(C)c1C#N)c1ccccc1C	-	.	-	-	?	3.7µM
O=C(c1ccccc1)c1cc([N+](=O)[O-])ccc1N1CCCC1	-	-	-	-	-	?
CC(=O)c1c(C)[nH]c(C(=O)OCC(=O)Nc2ccc(Cl)c(S(=O)(=O)N(C)C)c2)c1C	?	.	23.1µM	?	12.6µM	?
C=CCN(CC=C)C(=O)Nc1cc(Cl)ccc1OC	-	-	-	15µM	-	-
CCCC1=Nc2cc(C(=O)NCCN3CCOCC3)ccc2Sc2ccccc21	?	-	-	?	-	-
Cc1cc2nc(N3CCC(NC(C)c4nc(-c5ccccn5)no4)CC3)nc(C)c2cc1C (stereo unspecified)	.	.	.	.	-	.
CCN1C(=O)c2cccc3c(S(=O)(=O)Nc4ccncc4)ccc1c23	-	-	-	-	-	-
CC(C)C[C@@H](CN1CCC[C@H]1CN1C(=O)C(=O)NC[C@@H]1Cc1ccccc1)N1C[C@H](Cc2ccc(O)cc2)N(CC2CCCCCC2)C(=O)C1=O	23µM	?	18µM	-	?	?
CN[C@@H]1C[C@H]2O[C@@](C)([C@H]1OC)n1c3ccccc3c3c4c(c5c6ccccc6n2c5c31)C(=O)N[C@H]4O	.	1.2µM	.	.	.	.
CO/N=C\CC(=O)Nc1ccc(Cl)c(Cl)c1	8.2µM	-	6.5µM	?	-	7.3µM
COC(=O)c1ccc(NC(=O)C(=O)N2CCN(C(=S)Nc3cccc(OC)c3)CC2)cc1	-	-	-	18µM	-	-
COc1ccc(-c2cc3nc(-c4ccccc4)cc(N4CCN(C(=O)c5ccccc5)CC4)n3n2)cc1	-	-	-	-	-	-
CNS(=O)(=O)c1cn(CC(=O)Nc2ccc(OC)c(Cl)c2)cc1S(=O)(=O)NC	.	.	.	-	.	-
OCC1(Cc2cccc(Cl)c2)CCCN(Cc2ccc(F)c(F)c2)C1 (stereo unspecified)	-	-	26µM	-	?	-
NC(=O)c1ccccc1NC(=O)/C=C/c1ccc(Cl)cc1	?	-	?	14.6µM	-	-
O=C(c1cccc(N2C(=O)C3CC=CCC3C2=O)c1)N1CCCCCC1 (stereo unspecified)	-	-	-	?	-	-
COc1ccc(SC[C@H](C)CN2CC[C@H](C)CCC2=O)cc1	-	?	-	8.2µM!	?	18.4µM!
C[C@]12CCC(=O)C=C1[C@@H]1C[C@@H]1[C@H]1[C@@H]3[C@@H]4C[C@@H]4[C@@]4(CCC(=O)O4)[C@@]3(C)CC[C@@H]12	.	?	.	.	-	.
CC(C)c1c(C(=O)N/N=C/c2ccccc2OCc2c(F)cccc2Cl)nnn1-c1nonc1N	-	-	?	16µM	-	-
CCOc1ccccc1NC(=O)CN1Cc2ccccc2C1=O	.	.	.	-	.	?
SMILES	HT1080-NT tox	ATXN2 expr inh	HT1080 IDH1KD tx	KB-V1 cytotox	S2 tox	KB-3-1 cytotox
Cn1nnnc1Sc1ncnc2scc(-c3ccc(F)cc3)c12	?	?	20.6µM	?	?	8.2µM!
CCNc1cc2c(cc1O)CCC1C2CCC2(C)C(O)CCC12 (stereo unspecified)	-	-	-	?	-	?
CC(C)=CCC/C(C)=C/CNC(=O)C[C@H]1C[C@H](C(=O)N2CCOCC2)[C@@]2(CCC3CCCC3)c3[nH]c4cc(-c5ccco5)ccc4c3CCN2C1=O	-	-	-	-	?	?
Cn1c(CC2C(=O)Nc3ccc(Br)cc32)nc2ccccc2c1=O (stereo unspecified)	?	-	-	10µM	-	?
CCC(CC)NC(=O)Nc1cccc(C)c1C	-	.	-	-	-	-
O=[N+]([O-])c1ccc(-c2ccc(/C=N/Nc3nc(N4CCCCC4)nc(N4CCCCC4)n3)o2)cc1	-	-[11.3 µM]	-	-	.	-
CCC(C)(C)NC(=O)CN(Cc1ccc2c(c1)OCO2)C(=O)CCC(=O)Nc1cc(C)ccn1	-	-	-	?	-	?
CCCCCNC(=O)C1CCC(Cn2c(=O)c3sccc3n(CC)c2=O)CC1 (stereo unspecified)	.	-	.	-	-	-
COC(=O)[C@@]12C[C@@H](CC(=O)NCC34CC5CC(CC(C5)C3)C4)C(=O)N(Cc3ccco3)C1=CCC(C)(C)C2	21µM	.	?	15µM	.	?
CCn1c(O)c(N=NC(=O)CNC(=O)Cc2ccccc2)c2ccccc21	-	-	-	-	-	-
COc1cc(C(=O)Nc2ccc(NC(=O)c3ccc(Br)cc3)cc2)cc(OC)c1OC	.	-	.	-	-	-
CC(C)NCCCC1(C(N)=O)c2ccccc2-c2ccccc21	.	-	.	.	-	.
O=C(c1ccccc1)c1ccc(Cn2cc(-c3ccccc3)nn2)cc1	-	-	-	0.651µM!	?	?
CCOC(=O)C(=O)/C(C#N)=C/Nc1ccccc1	-	-	-	?	-	-
CCCN1CNc2c(c(=O)[nH]c(=S)n2CCCc2ccccc2)C1	-	.	-	.	.	.
CCOc1ccc(CN(C(=O)c2oc3ccccc3c2C)C2CCS(=O)(=O)C2)cc1 (stereo unspecified)	-	-	?	9.2µM	?	-
c1cncc(-c2nnc3sc(-c4ccco4)nn23)c1	?	-	-	-	-	-
CCOc1c(Cl)cc(Cl)cc1CNCCSc1nnnn1C	.	-	.	-	-	-
COc1ccccc1-c1noc(-c2ccc(NCC3CCCO3)c([N+](=O)[O-])c2)n1 (stereo unspecified)	.	-	.	-	-	-
CCOc1ccc(CCNc2ncnc3onc(-c4ccc(F)cc4)c23)cc1OCC	.	-	.	2.6µM	?	-
COCCCNC(=O)c1c(NC(=O)Cc2coc3cc(C)cc(C)c23)sc2c1CCCC2	.	-	.	-	-	-
Cc1ccccc1Cc1c(C)nc2c(C(=O)NCc3ccc4c(c3)OCO4)cnn2c1C	-	-	-	18µM	-	-
O=C(NC(=S)Nc1ccccc1)c1ccc(Br)o1	-	.	-	-	-	-
O=C1C=CC(=O)N1c1ccccc1N1C(=O)C=CC1=O	6.5µM	?	5.8µM	26µM	35µM	?
Cc1ccc(Nc2c(-c3ccc(C)o3)nc3cccc(C)n23)cc1	-	?	-	-	?	-
CN(C)c1ccc(/C=N/N(CCC(=O)NC(C)(C)C)C2=NS(=O)(=O)c3ccccc32)cc1	-	-	-	-	-	-
